In experiment [1] the target is Lysosomal acid glucosylceramidase (Homo sapiens) (UniProt P04062). As to the kind of experiment: Glucocerebrosidase-p2 (AID 348; in the data active = potency below about 10 µM; note: potency is the fitted concentration of half-maximal effect). Conditions: purified GBA, blue fluorogenic substrate, 40 min. Put shortly: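 Compounds titrated from 0.6 nM upwards against 0.2 nM enzyme in pH 5.9 citric acid/KH2PO4, taurocholate, tween-20; blue fluorogenic substrate 80 uM, 40 min room temperature, stopped and read Ex 365/Em 440 for AC50.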

Experiment [2] is described as follows: AP1 Signaling Pathway (AID 357; active = well fitted curve in either direction with a large enough effect, not every such curve was filed as active;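 note: ME-180 reporter cells stimulated with EGF at its EC50 level; % is set by controls: 0 for no effect and ±100 for the full control effect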). Conditions: ME-180 AP-1-bla reporter, EGF-induced, beta-lactamase ratio, 5 h; at 7.69 µM (top of the series) unless noted. The method in brief:
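Read-out was the 460nm/530nm emission ratio (excitation 405nm) after CCF4 loading for 2.5 hours at room temperature. Cells carried an AP-1-driven beta-lactamase reporter, were stimulated with EC50 EGF plus compound for 5 hours, and AC50 values came from titrations.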

Experiment [3] has as its target Cytochrome P450 1A2 (Homo sapiens) (UniProt P05177). As to the kind of experiment: p450-cyp1a2 (AID 410; calls by dose curve; note: potency is the fitted concentration of half-maximal effect). Conditions: recombinant CYP1A2, luciferin-ME demethylation, luminescence; series mostly up to 57 µM. Put shortly:
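Inhibition was calculated relative to 57 uM furafylline (full inhibition). The reaction used human CYP1A2 at 20nM with Luciferin-ME at its Km, 100uM, driven by an NADPH-regenerating system for 60 min at room temperature.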

Experiment [4] can be described thus: NFAT Signaling Pathway (AID 444; active = well fitted curve in either direction with a large enough effect, not every such curve was filed as active;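 note: carbachol stimulus at about its EC50 of 1 µM final; % is set by controls: 0 for no effect and ±100 for the full control effect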). Conditions: Jurkat NFAT-bla M1, carbachol, beta-lactamase ratio, 5 h; at 7.69 µM (top of the series) unless noted. Put shortly: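 Jurkat cells carrying an NFAT-driven β-lactamase reporter and co-transfected muscarinic M1 receptor were treated with compound plus carbachol (1 uM final, an EC50 level) for 5 h at 37 °C. CCF4 loading followed for 1 h at RT; 460/530 nm ratio gave %activity.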

A short description of experiment [5]: Stat Signaling Pathway (AID 446; active = well fitted curve in either direction with a large enough effect, not every such curve was filed as active;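 note: ME-180 cervical cancer cells given 40 pM IL-6 alongside compound; SIE-controlled beta-lactamase reporter measured as 460/530 nm FRET emission ratio; % is set by controls: 0 for no effect and ±100 for the full control effect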). The conditions noted are these: ME-180 (cervical carcinoma) SIE beta-lactamase reporter, IL-6 stimulated, 5 h; at 7.69 µM (top of the series) unless noted. Put shortly:
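ME-180 cells carrying a SIE-driven beta-lactamase reporter are stimulated with 40 pM IL-6 for 5 h at 37C in the presence of compound. The 460/530 nm FRET substrate ratio is read after 2.5 h at RT. Data are normalised to 300 pM IL-6 and to 125 nM JAK inhibitor controls.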

The target of experiment [6] is Glucocorticoid receptor (Homo sapiens) (UniProt P04150). As to the kind of experiment: GR-GFP Redistribution (AID 450;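 active = compounds whose dose series gives a full or clear partial fitted curve of increased nuclear translocation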; note: potency is the fitted concentration of half-maximal effect). Conditions: U2OS GR-GFP nuclear translocation, laser cytometry, 2 h.
The target is the same in experiment [7]. In words: GR-EFC Redistribution (AID 451; calls by dose curve; note: potency is the fitted concentration of half-maximal effect). The conditions noted are these: CHO-K1 GR-EFC translocation, beta-gal luminescence, 2 h. The method in brief: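 CHO-K1 cells stably expressing nuclear-localized β-gal enzyme acceptor and GR fused C-terminally to the enzyme donor fragment; ligand-driven nuclear translocation restores β-gal by complementation. Compounds titrated up to 46 uM final, 2 h at 37 °C; luminescence read.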

In experiment [8] the target is Mitogen-activated protein kinase 10 (Mus musculus) (UniProt Q61831). In words: JNK3 AlphaScreen Assay (AID 530; active = well fitted curve in either direction with a large enough effect, not every such curve was filed as active;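 note: kinase came from lysate of stimulated human HepG2 cells; signal reports phosphorylation of biotinylated GST-cJun 1-79 at Ser73 with 10 µM ATP; % is set by controls: 0 for no effect and ±100 for the full control effect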). The conditions noted are these: JNK3 lysate, c-Jun phosphorylation; series mostly up to 57.1 µM. Put shortly:
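JNK3 came from HepG2 lysates pre-activated with IL-1beta and TNF-alpha and phosphorylated biotinylated GST-cJun (1-79) at 10 uM ATP, pH 7.6, room temperature. Compounds were titrated. AlphaScreen signal used anti-phospho-cJun (Ser73) antibody.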

Experiment [9] deals with Dual specificity protein kinase CLK4 (Homo sapiens) (UniProt Q9HAZ1). In words: qHTS Assay for Inhibitors of CDC-like Kinase 4 (Kinase-Glo Assay) (AID 1770). Note: nearly all actives have a fitted effect of over 65% in size. Note: potency is the fitted concentration of half-maximal effect. The conditions noted are these: recombinant Clk4, Kinase-Glo ATP depletion luminescence; series mostly up to 66.7 µM. The method in brief: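 Recombinant human Clk4 (25 nM) phosphorylated RS repeat peptide (100 uM) with 1 uM ATP in Tris pH 7.5/MgCl2/EGTA/DTT/Triton buffer for 4.5 h at room temperature. Residual ATP was quantified by Kinase-Glo luciferase luminescence.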
On the technique in general: qHTS replaces the single test concentration by a dilution series.

The target is the same in experiment [10]. As to the kind of experiment: qHTS Assay for Inhibitors of CDC-like Kinase 4 (ADP-Glo Assay) (AID 1771). Note: nearly all actives have a fitted effect of over 70% in size. Note: potency is the fitted concentration of half-maximal effect. The conditions noted are these: recombinant CLK4, ADP-Glo luminescence; series mostly up to 80 µM. Put shortly:
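Kinase reaction: Clk4 at 25 nM, RS repeat peptide substrate at 100 uM, ATP at 1 uM, 1 hr, room temperature. Product ADP detected as luciferase signal via ADP-Glo.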

Experiment [11] shares this target. As to the kind of experiment: qHTS Assay for Inhibitors of CDC-like Kinase 4 (ADP-FP Assay) (AID 1795). Note: % is set by controls: 0 for no effect and ±100 for the full control effect; nearly all actives have a fitted effect of over 60% in size. Conditions: Transcreener ADP fluorescence polarization; series mostly up to 50 µM. Put shortly:
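Recombinant human Clk4 (6.25 nM) phosphorylated RS repeat peptide (100 uM) with 1 uM ATP in Tris pH 7.5/MgCl2/EGTA/DTT/Triton buffer for one hour. ADP was quantified by Transcreener competitive fluorescence polarization against an ADP calibration curve.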

For experiment [12], the target named is Ubiquitin carboxyl-terminal hydrolase 1 (Homo sapiens) (UniProt O94782). As to the kind of experiment: Inhibitors of USP1/UAF1: Pilot qHTS (AID 504865).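 Note: rhodamine fluorescence freed from ubiquitin-rhodamine substrate followed over time; top concentration of the series differs between compounds; % is set by controls: 0 for no effect and ±100 for the full control effect; nearly all actives have a fitted effect of over 35% in size.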 The conditions noted are these: purified USP1/UAF1, Ub-rhodamine cleavage fluorescence; series mostly up to 54.9 µM. Put shortly:
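USP1/UAF1 complex (1nM) preincubated with compound 15 min at room temperature, then Ub-Rho substrate (150nM final) added. Fluorescence read kinetically at 480/540 nm, 6 reads every 60 seconds. Buffer: 50mM HEPES pH 7.8, 0.5mM EDTA, 0.1 mg/ml BSA, 1mM TCEP, 0.01% Tween-20.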

Experiment [13] can be described thus: Primary qHTS for small molecule stabilizers of the endoplasmic reticulum resident proteome: Secreted ER Calcium Modulated Protein (SERCaMP) assay (AID 1508630). Note: % is set by controls: 0 for no effect and ±100 for the full control effect. The conditions noted are these: SH-SY5Y GLuc-SERCaMP (Gaussia luciferase released on ER calcium loss) secretion, thapsigargin, luminescence; series mostly up to 38.4 µM. The method in brief: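 GLuc-SERCaMP-expressing SH-SY5Y cells, pretreated 16 h with compound, are challenged with thapsigargin to empty ER calcium stores; after 4 h, coelenterazine is added directly to the medium and luminescence is imaged.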

Experiment [14] concerns the target Cytochrome P450 3A4 (Homo sapiens) (UniProt P08684). As to the kind of experiment: qHTS Assay for Inhibitors and Substrates of Cytochrome P450 3A4 (AID 884). Note: potency is the fitted concentration of half-maximal effect; nearly all actives have a fitted effect of over 50% in size. Conditions: recombinant CYP3A4, Luciferin-PPXE luminescence; series mostly up to 57.1 µM. The method in brief:
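20 nM human CYP3A4 with 25 uM Luciferin-PPXE (at KM) in 200 mM KPO4, preincubated 10 min with compound; NADPH regeneration started a 60 min RT reaction. Luciferin detected by luminescence, normalized to 57 uM ketoconazole as full inhibition.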

Experiment [15] has the same target. As to the kind of experiment: qHTS Assay for Activators of Cytochrome P450 3A4 (AID 885). Note: nearly all actives have a fitted effect of over 65% in size. The conditions noted are these: recombinant CYP3A4, Luciferin-PPXE luminescence, 60 min; series mostly up to 57.1 µM. The method in brief:
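Human CYP3A4 (20 nM) with Luciferin-PPXE at 25 uM (its KM) in 200 mM KPO4; 10 min compound preincubation, then NADPH regeneration and 60 min reaction at RT. Luciferin read by luminescence; normalized to 57 uM ketoconazole full inhibition.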

The target in experiment [16] is Cytochrome P450 2C19 (Homo sapiens) (UniProt P33261). As to the kind of experiment: qHTS Assay for Inhibitors and Substrates of Cytochrome P450 2C19 (AID 899). Note: potency is the fitted concentration of half-maximal effect; nearly all actives have a fitted effect of over 60% in size. The conditions noted are these: recombinant CYP2C19, luciferin-H EGE luminescence; series mostly up to 57.1 µM. The method in brief: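 Human CYP2C19 (5nM) with Luciferin-H EGE at 10uM (its KM) in 50mM KPO4 was preincubated with compound for 10 min at 37C. NADPH regeneration started a 60 min 37C reaction. Luciferin was read by luminescence, normalized to 57uM ketoconazole.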

In experiment [17] the target is Rap guanine nucleotide exchange factor 3 (Homo sapiens) (UniProt O95398). As to the kind of experiment: Confirmatory qHTS for agonist of cAMP-regulated guanine nucleotide exchange factor 3 (EPAC1) (AID 1645881).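 Note: EPAC1 catalysed release of BODIPY-GDP from Rap1B seen as fluorescence loss; 100% = effect of cAMP agonist control; nearly all actives have a fitted effect of over 75% in size.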 The conditions noted are these: EPAC1 Rap1B BODIPY-GDP exchange fluorescence; series mostly up to 154 µM.
Experiment [18] addresses 3',5'-cyclic-AMP phosphodiesterase 4B (Homo sapiens) (UniProt Q07343). As to the kind of experiment: qHTS Assay for Inhibitors of PDE-IV (AID 607; active = well fitted activation curve with a large enough effect in the main read-out, with a control signal flat, not every such curve was filed as active; note: % of control where 0% means no effect). The conditions noted are these: HEK293 ACTOne CNG channel cells, membrane potential fluorescence; series mostly up to 22.9 µM. Put shortly: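 HEK293 ACTOne cells with CNG channel (1000/well), endogenous PDE4; membrane potential dye, compounds up to 22.9 uM final. Fluorescence Ex 535/Em 590; RO 20-1724 (100 uM final) as reference.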

Values without a mark were called inactive. Results filed as inconclusive are left out. Active and inactive are the calls of the source. Unless noted, calls come from the whole dose curve; as a rule, active = well fitted curve in the direction sought with a large enough effect; inconclusive = small, poorly fitted or top-dose-only effect, or another doubt; inactive = no such curve, though single readings can be large; an effect the other way counts as inactive or inconclusive. Where only a bound is given, the exact number is not on record here.

Sequence of Lysosomal acid glucosylceramidase (Homo sapiens) (P04062 whole entry, looked up): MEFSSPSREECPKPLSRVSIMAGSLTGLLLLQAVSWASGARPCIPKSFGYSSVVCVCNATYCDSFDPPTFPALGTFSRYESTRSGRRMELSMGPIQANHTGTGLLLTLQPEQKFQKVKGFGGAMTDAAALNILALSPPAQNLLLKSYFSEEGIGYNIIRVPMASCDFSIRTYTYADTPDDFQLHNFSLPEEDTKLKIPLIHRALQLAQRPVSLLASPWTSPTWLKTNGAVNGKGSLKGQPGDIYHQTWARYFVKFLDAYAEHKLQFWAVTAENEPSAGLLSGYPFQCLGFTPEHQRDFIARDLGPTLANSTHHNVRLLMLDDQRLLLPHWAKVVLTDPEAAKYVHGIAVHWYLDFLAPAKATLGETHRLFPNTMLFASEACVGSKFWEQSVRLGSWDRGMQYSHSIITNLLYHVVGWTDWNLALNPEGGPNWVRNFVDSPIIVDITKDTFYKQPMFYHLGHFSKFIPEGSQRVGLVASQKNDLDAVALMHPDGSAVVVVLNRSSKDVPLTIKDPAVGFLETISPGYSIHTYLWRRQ
Sequence of 3',5'-cyclic-AMP phosphodiesterase 4B (Homo sapiens) (Q07343 whole entry, looked up): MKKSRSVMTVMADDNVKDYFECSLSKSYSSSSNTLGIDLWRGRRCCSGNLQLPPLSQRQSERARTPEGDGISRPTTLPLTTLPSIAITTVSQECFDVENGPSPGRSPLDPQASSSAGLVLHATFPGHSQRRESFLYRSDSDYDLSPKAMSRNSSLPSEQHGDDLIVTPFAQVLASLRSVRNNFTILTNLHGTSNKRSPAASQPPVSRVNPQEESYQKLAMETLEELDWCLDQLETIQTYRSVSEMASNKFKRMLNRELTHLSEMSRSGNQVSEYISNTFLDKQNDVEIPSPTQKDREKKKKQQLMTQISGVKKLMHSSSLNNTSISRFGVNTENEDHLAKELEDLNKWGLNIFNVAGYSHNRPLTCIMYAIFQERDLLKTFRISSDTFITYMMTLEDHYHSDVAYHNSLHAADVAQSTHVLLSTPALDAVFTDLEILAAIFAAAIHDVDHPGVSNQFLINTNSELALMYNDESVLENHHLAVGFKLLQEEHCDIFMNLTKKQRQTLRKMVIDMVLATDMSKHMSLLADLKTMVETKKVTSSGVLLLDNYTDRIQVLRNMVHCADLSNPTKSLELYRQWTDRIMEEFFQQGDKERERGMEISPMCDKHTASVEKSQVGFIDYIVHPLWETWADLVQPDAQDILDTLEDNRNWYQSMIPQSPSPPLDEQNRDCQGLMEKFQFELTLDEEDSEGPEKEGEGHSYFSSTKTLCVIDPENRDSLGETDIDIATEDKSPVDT
Sequence of Ubiquitin carboxyl-terminal hydrolase 1 (Homo sapiens) (O94782 whole entry, looked up): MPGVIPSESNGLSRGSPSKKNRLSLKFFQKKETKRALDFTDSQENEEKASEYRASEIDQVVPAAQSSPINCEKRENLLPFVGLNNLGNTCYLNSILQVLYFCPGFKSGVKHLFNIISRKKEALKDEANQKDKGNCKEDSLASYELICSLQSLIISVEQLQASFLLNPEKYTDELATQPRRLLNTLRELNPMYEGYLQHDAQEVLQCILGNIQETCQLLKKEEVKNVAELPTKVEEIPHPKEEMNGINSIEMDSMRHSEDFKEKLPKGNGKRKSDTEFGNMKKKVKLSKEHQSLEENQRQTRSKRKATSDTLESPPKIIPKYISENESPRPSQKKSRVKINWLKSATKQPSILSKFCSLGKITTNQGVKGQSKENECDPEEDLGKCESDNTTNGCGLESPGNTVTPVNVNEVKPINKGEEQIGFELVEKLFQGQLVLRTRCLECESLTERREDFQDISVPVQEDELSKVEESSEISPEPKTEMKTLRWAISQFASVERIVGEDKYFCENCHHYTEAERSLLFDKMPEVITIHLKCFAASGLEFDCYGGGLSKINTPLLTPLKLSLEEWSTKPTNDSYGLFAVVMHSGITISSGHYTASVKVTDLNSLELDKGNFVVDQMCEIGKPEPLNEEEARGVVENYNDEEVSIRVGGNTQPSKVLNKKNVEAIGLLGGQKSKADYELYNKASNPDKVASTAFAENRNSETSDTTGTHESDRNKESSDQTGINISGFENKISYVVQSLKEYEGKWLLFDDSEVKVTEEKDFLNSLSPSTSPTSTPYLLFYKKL
Sequence of Cytochrome P450 3A4 (Homo sapiens) (P08684 whole entry, looked up): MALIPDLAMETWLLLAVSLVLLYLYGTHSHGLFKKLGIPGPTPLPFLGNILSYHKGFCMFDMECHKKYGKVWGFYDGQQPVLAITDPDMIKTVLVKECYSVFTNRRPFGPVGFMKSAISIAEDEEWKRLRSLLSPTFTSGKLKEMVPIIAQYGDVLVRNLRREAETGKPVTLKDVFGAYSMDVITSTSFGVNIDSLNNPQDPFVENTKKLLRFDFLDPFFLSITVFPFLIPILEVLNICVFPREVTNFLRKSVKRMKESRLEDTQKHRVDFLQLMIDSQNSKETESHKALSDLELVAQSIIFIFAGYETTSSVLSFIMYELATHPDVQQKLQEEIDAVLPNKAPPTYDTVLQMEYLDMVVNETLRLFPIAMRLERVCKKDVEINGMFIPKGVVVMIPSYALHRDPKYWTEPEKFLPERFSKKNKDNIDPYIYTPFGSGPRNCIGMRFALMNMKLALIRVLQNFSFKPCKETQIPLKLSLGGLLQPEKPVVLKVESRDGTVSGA
Sequence of Glucocorticoid receptor (Homo sapiens) (P04150 whole entry, looked up, the tested form may be a part): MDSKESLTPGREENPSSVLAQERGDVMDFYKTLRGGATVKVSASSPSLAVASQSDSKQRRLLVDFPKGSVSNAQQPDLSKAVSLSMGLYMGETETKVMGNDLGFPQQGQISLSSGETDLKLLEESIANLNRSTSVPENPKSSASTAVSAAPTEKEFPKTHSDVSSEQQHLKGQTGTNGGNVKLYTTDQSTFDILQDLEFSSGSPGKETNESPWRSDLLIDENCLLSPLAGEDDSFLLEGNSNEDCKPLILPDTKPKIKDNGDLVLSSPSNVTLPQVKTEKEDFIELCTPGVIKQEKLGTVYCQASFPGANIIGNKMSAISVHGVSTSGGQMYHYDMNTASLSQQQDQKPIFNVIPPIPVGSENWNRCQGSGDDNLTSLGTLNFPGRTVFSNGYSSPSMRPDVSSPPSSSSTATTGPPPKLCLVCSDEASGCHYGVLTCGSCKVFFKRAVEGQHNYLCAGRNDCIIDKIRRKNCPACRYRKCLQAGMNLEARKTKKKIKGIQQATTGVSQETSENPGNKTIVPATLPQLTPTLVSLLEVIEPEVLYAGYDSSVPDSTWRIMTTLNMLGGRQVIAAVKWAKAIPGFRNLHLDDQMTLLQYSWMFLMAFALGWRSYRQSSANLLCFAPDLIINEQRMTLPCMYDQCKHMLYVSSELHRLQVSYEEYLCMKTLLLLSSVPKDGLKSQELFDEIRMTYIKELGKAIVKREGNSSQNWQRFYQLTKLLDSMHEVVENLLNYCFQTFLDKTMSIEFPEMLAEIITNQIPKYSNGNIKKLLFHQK
Sequence of Dual specificity protein kinase CLK4 (Homo sapiens) (Q9HAZ1 whole entry, looked up): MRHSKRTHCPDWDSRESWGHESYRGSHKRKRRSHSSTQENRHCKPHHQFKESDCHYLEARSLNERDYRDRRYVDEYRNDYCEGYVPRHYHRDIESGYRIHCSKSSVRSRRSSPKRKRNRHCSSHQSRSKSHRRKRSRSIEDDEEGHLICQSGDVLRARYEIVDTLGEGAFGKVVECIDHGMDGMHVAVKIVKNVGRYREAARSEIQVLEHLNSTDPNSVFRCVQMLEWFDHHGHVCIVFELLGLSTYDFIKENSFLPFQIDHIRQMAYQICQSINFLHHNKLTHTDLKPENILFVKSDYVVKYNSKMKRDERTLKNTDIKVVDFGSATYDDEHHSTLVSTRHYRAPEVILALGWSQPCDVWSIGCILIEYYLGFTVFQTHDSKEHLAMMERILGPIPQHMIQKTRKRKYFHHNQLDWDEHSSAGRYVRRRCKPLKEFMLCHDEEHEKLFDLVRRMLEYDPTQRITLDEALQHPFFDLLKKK
Sequence of Cytochrome P450 1A2 (Homo sapiens) (P05177 whole entry, looked up): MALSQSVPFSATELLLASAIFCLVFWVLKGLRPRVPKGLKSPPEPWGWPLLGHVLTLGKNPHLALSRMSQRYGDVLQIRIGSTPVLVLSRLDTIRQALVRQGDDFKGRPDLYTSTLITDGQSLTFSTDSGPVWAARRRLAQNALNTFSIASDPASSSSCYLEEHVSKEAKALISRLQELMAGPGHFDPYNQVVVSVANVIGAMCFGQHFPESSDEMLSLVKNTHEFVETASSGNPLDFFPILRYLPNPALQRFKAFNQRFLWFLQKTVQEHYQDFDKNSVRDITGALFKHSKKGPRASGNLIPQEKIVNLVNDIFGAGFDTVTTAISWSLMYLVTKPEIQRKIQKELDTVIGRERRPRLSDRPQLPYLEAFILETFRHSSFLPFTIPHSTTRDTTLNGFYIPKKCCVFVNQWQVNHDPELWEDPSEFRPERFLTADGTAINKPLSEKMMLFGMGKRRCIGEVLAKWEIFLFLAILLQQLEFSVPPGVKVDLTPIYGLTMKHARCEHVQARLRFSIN
Sequence of Cytochrome P450 2C19 (Homo sapiens) (P33261 whole entry, looked up): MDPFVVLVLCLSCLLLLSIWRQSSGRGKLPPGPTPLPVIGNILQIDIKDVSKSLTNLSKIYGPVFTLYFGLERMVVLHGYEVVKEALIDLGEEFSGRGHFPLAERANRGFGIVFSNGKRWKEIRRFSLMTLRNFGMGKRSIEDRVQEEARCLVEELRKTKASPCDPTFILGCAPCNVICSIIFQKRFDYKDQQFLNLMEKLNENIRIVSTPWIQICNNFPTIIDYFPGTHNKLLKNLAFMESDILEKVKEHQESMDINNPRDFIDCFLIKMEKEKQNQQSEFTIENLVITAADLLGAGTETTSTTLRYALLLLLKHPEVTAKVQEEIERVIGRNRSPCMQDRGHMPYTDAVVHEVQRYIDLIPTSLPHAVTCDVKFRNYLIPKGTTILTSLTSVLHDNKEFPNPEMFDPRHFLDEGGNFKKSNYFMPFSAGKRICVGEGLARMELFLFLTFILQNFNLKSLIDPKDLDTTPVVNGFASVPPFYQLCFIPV

`COc1ccc(-n2c(=O)c(CCc3ccccc3)nc3cncnc32)cc1`: the Potency in experiment [1] was > 11.4 µM; in experiment [3], 25.1 µM (active); in experiment [6], > 9.22 µM; in experiment [7] it was > 46 µM. Further, the activity change, negative = inhibition in experiment [2] was -15.2%; in experiment [4], -3.92%. The activity, negative = inhibition in experiment [5] is -3.17%. The Potency entry in experiment [8], in experiment [9], in [10], in [11] and in [12] was “inactive” throughout. Also, the outcome in [13] was inactive.
For the compound `COc1ccc(CNc2ccnc(-c3cccc(C#N)c3)n2)c(OC)c1`, the Potency in experiment [3] was 2.51 µM (active); in experiment [6], > 46 µM; in experiment [7], > 46 µM; in [14], 2 µM (active); in experiment [16], 3.98 µM (active); in experiment [9] it was 15.8 µM (active). Moreover, the Potency in [10] is 10 µM (active). Further, the Potency result in [8], in experiment [15], in experiment [12] and in experiment [17] was “inactive” throughout. In addition, the outcome in [13] was inactive.
Turning to `O=c1cnc2cnc(Oc3ccccc3)nc2n1C1CC1`, the Potency is > 11.4 µM in [1], 7.94 µM (active) in [3], > 9.22 µM in [6] and > 46 µM in experiment [7]. The activity change, negative = inhibition in experiment [2] was -14%; in [4], -5.78%. Also, the activity, negative = inhibition in experiment [5] is -13.1%. The Potency entry in experiment [8], in [18], in [9], in [10], in [11] and in experiment [12] was “inactive” throughout. The result in experiment [13] was inactive.
With `COc1ccc(C(=O)N2CCC3(CCCN(Cc4cc(C(F)(F)F)cc(C(F)(F)F)c4)C3)CC2)cc1`, the results for the Potency in [1] and in experiment [7] were > 11.4 µM and > 46 µM, respectively. Besides, the Potency entry in experiment [3], in [8], in experiment [18], in experiment [15] and in experiment [17] was “inactive” throughout. In addition, the activity change, negative = inhibition in experiment [4] is -13.8%. Also, the activity, negative = inhibition in experiment [5] is -8.85%. Further, in [13], the outcome was inactive.
Turning to `COc1ccc(-n2c(=O)c(C)nc3cnc(N4CCOCC4)nc32)cc1`, the Potency is > 11.4 µM in experiment [1], 12.6 µM (active) in experiment [3], > 9.22 µM in [6] and > 46 µM in [7]. For the same compound, the results for the activity change, negative = inhibition in experiment [2] and in [4] were -10.2% and 3.24%, respectively. Moreover, in experiment [5], the activity, negative = inhibition was -6.68%. Further, the Potency entry in experiment [8], in [18], in [9], in [10], in [11] and in experiment [12] was “inactive” throughout. In addition, the result in experiment [13] was inactive.
On to `Cn1cc(-c2nc3cnc(Oc4ccccc4)nc3n(Cc3cccs3)c2=O)c2ccccc21`, for which the Potency is > 11.4 µM in [1], 3.16 µM (active) in experiment [3], > 9.22 µM in experiment [6] and > 46 µM in experiment [7]. The activity change, negative = inhibition in experiment [2] was 7.68%; in [4] it was 23.5%. Also, in experiment [5], the activity, negative = inhibition was 11%. The Potency entry in experiment [8], in experiment [18], in experiment [9], in experiment [10], in experiment [11] and in [12] was “inactive” in each case. Further, in [13], the outcome was inactive.
`COCCn1c(=O)c(-c2ccccc2)nc2cncnc21`: the Potency in [1] was > 11.4 µM; in experiment [3] it was 0.794 µM (active); in experiment [6] it was > 9.22 µM; in [7] it was > 46 µM. Besides, the activity change, negative = inhibition is -9.61% in experiment [2] and -5.89% in experiment [4]. For the same compound, the activity, negative = inhibition in experiment [5] is -10.2%. Besides, the Potency entry in [8], in experiment [18], in [9], in [10], in experiment [11] and in experiment [12] was “inactive” each time. Besides, the result in [13] was inactive.

(Values after PubChem BioAssay (NCATS).)
